A selection: hits, their analogues and other compounds. The true share with any hit is near 6.7%.
T cruzi growth – T. cruzi proliferation inhibition; T. cruzi beta-gal in NIH3T3, GalScreen luminescence, 90 h; inhibition, % at 8.34 µM; actives 5.9% (n = 77,000); AID 624255;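 active means mean inhibition above about 93%, with at least 55% of replicates each passing it, limit read from the data, passing the limit was not always enough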
Pf Dd2 inh – inhibitors of Plasmodium falciparum Dd2 growth; AID 1159554; activity change, % at 10 µM; actives 2.3% (n = 94,000); P. falciparum Dd2 growth, SYBR Green, 72 h; active compounds read low; in the data active means activity change below about -80%
C diff growth – C. difficile growth inhibition. Clostridium difficile clinical isolate growth, OD600, 24 h; active compounds read low. growth activity, negative = inhibition, % at 16 µg/mL (by protocol). actives 0.25% (n = 86,000). AID 1259249;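 active means mean growth activity at or below -80% and every replicate also at or below -80%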
Of the large screens only hits and unclear results are named; the others gave an inactive call; ! = not active in a repeat.

C[C@@H]1CCCCO[C@H](CN(C)S(=O)(=O)c2cccs2)[C@@H](C)CN([C@H](C)CO)C(=O)c2cc(NC(=O)CCCN(C)C)ccc2O1	none
Cc1ccc(-c2ccc(C3[C@@H]4CN(Cc5cccnc5)C[C@H]3N4)cc2)cc1 (some centres undefined)	Pf Dd2 inh -90.9! (no result: T cruzi growth)
O=C(C[C@H]1CC[C@H]2[C@@H](COC[C@@H](O)CN2S(=O)(=O)c2ccccc2)O1)Nc1ccc(-c2ccccc2)cc1	none (no result: C diff growth)
C[C@@H]1CN([C@@H](C)CO)C(=O)c2cc(NC(=O)c3ccncc3)ccc2O[C@@H](C)CCCCO[C@@H]1CN(C)C(=O)Nc1cccc2ccccc12	Pf Dd2 inh -84.0
CO[C@@H]1CN(C)C(=O)c2ccc(NC(=O)c3cnccn3)cc2OC[C@@H](C)N(C(C)=O)C[C@@H]1C	none
CCCN(C)C[C@H]1OCCCC[C@H](C)Oc2ccc(NS(=O)(=O)c3ccc(C)cc3)cc2C(=O)N([C@@H](C)CO)C[C@@H]1C	Pf Dd2 inh -89.6
O=C(C1CCC1)N1CCCCN2[C@H](CO)[C@@H](c3ccc(C#CC4(O)CCCC4)cc3)[C@@H]2C1	none
CC(C)NC(=O)N1[C@H](C#N)[C@H](c2ccc(C#CC3CCCC3)cc2)[C@@H]1CO	Pf Dd2 inh -87.5 (no result: T cruzi growth)
C[C@@H]1CCCCO[C@H](CN(C)CC2CC2)[C@H](C)CN([C@@H](C)CO)C(=O)c2cc(NC(=O)c3ccccc3)ccc2O1	Pf Dd2 inh -84
O=C(C1CCCC1)N1CC(=O)N2[C@H](CO)[C@@H](c3ccc(C#Cc4cccc(F)c4)cc3)[C@H]2C1	none (no result: T cruzi growth)
COCC(=O)Nc1ccc2c(c1)[C@H]1C[C@@H](CC(=O)N3CCOCC3)O[C@@H](CO)[C@H]1O2	none
CO[C@@H]1CN(C)C(=O)c2cc(NC(=O)C3CCCC3)ccc2OC[C@@H](C)N(C)C[C@@H]1C	none (no result: Pf Dd2 inh, C diff growth)
O=C(C[C@@H]1CC[C@@H]2[C@H](COC[C@H](O)CN2S(=O)(=O)c2cccc(Cl)c2)O1)Nc1ccccc1	none
COc1ccccc1S(=O)(=O)N(C)C[C@H]1Oc2cc(C#CCC(C)C)ccc2S(=O)(=O)N([C@H](C)CO)C[C@@H]1C	none
COc1ccc(C#Cc2ccc3c(c2)O[C@@H](CN(C)S(=O)(=O)c2ccccc2F)[C@@H](C)CN([C@H](C)CO)S3(=O)=O)cc1	Pf Dd2 inh -88 (no result: T cruzi growth)
C[C@H](CO)N1C[C@H](C)[C@@H](CN(C)CC2CC2)OCCCC[C@H](C)Oc2ccc(NS(=O)(=O)c3ccc(F)cc3)cc2C1=O	none
COc1ccc(S(=O)(=O)Nc2ccc3c(c2)C(=O)N([C@H](C)CO)C[C@@H](C)[C@@H](CN(C)S(=O)(=O)c2ccc(Cl)cc2)OCCCC[C@@H](C)O3)cc1	Pf Dd2 inh -89
COc1ccccc1-c1cnc2c(c1)C(=O)N([C@H](C)CO)C[C@@H](C)[C@H](CN(C)C(=O)c1ccncc1)O2	none
C[C@H](CO)N1C[C@H](C)[C@@H](CN(C)C(=O)CCN(C)C)OCc2ccccc2-c2c(n(C)c3ccccc23)C1=O	Pf Dd2 inh -85
CCC(=O)N1[C@@H](C#N)[C@@H](c2ccccc2-c2cccc(C)c2)[C@@H]1CO	none (no result: T cruzi growth)
C[C@H](CO)N1C[C@H](C)[C@@H](CN(C)Cc2ccc3c(c2)OCO3)OCCCC[C@H](C)Oc2ccc(NS(=O)(=O)c3ccc(Cl)cc3)cc2C1=O	none (no result: C diff growth)
O=S(=O)(NCC[C@@H]1CC[C@@H](NS(=O)(=O)c2cccc(Cl)c2)[C@@H](CO)O1)c1cccc(F)c1	none
CO[C@H]1CN(C)C(=O)c2cc(NS(C)(=O)=O)ccc2OC[C@H](C)N(Cc2nccs2)C[C@@H]1C	none (no result: C diff growth)
C[C@@H]1CN([C@H](C)CO)C(=O)c2cc(NC(=O)Nc3cccc4ccccc34)ccc2O[C@@H](C)CCCCO[C@H]1CN(C)Cc1ccc(C(F)(F)F)cc1	Pf Dd2 inh -84.9
C[C@@H]1CN([C@@H](C)CO)C(=O)c2cccc(NC(=O)Nc3ccc(F)cc3)c2O[C@@H]1CN(C)Cc1ccc(-c2ccccc2)cc1	C diff growth -93
c1cc(CN2[C@@H]3CNC[C@H]2C3c2ccc(-c3ccncc3)cc2)cc(-c2ccncc2)c1 (some centres undefined)	none (no result: T cruzi growth)
Cc1ccc(S(=O)(=O)Nc2ccc3c(c2)CC(=O)N([C@H](C)CO)C[C@@H](C)[C@@H](CN(C)Cc2ccc(C(=O)Nc4ccccc4N)cc2)O3)cc1	Pf Dd2 inh -86
C[C@@H]1CN([C@@H](C)CO)C(=O)Cc2cc(NC(=O)Cc3ccccc3)ccc2O[C@H]1CN(C)S(=O)(=O)c1ccccc1	none
C[C@@H]1CCCCO[C@@H](CN(C)S(=O)(=O)c2ccccc2)[C@@H](C)CN([C@H](C)CO)C(=O)c2cc(NC(=O)Nc3ccccc3)ccc2O1	none (no result: C diff growth)
O=S(=O)(c1cccs1)N1CCCCN2[C@@H](CO)[C@@H](c3ccc(C4=CCCCC4)cc3)[C@@H]2C1	none
C[C@@H]1CCCCO[C@H](CN(C)C(=O)Nc2ccc(C(F)(F)F)cc2)[C@H](C)CN([C@@H](C)CO)C(=O)c2cc(NS(=O)(=O)c3ccccc3)ccc2O1	none
C[C@@H]1CN([C@H](C)CO)S(=O)(=O)c2ccc(C#CC3CC3)cc2O[C@H]1CN(C)C(=O)Cc1ccncc1	none
COc1ccc2c3c([nH]c2c1)[C@@H](CO)N(Cc1ccccc1)CC31CCN(C(C)=O)CC1	none (no result: T cruzi growth, C diff growth)
COc1ccc(S(=O)(=O)Nc2ccc3c(c2)C(=O)N([C@H](C)CO)C[C@@H](C)[C@@H](CN(C)C(=O)Nc2cccc4ccccc24)OCCCC[C@@H](C)O3)cc1	Pf Dd2 inh -86 (no result: C diff growth)
C[C@H]1CN([C@@H](C)CO)C(=O)c2c(c3ccccc3n2C)-c2ccccc2CO[C@H]1CN(C)C(=O)Nc1ccccc1C(F)(F)F	Pf Dd2 inh -84.4 (no result: T cruzi growth)
CCC(=O)N1CC2(C1)CN(C(=O)CN1CCOCC1)[C@H](CO)c1c2c2ccc(OC)cc2n1C	none (no result: T cruzi growth)
C[C@H](CO)N1C[C@H](C)[C@@H](CN(C)Cc2ccncc2)Oc2ccc(NC(=O)C3CC3)cc2C1=O	none
O=C(Nc1ccc(F)cc1)Nc1ccc2c(c1)[C@@H]1C[C@@H](CC(=O)N3CCOCC3)O[C@@H](CO)[C@@H]1O2	none
COc1ccc2c3c(n(C)c2c1)[C@@H](CO)N(CC1CCOCC1)CC31CCN(C(=O)Nc2ccccc2)CC1	Pf Dd2 inh -83.4 (no result: T cruzi growth)
Cc1ccc(-c2ccc(C3[C@@H]4CN(Cc5cccc(F)c5)C[C@H]3N4)cc2)cc1 (some centres undefined)	C diff growth -93.8 (no result: T cruzi growth)
Cc1ccc(S(=O)(=O)Nc2ccc3c(c2)C(=O)N([C@@H](C)CO)C[C@H](C)[C@H](CN(C)S(=O)(=O)c2ccc(Cl)cc2)O3)cc1	none (no result: T cruzi growth)
CC(C)CC#Cc1ccc2c(c1)O[C@@H](CN(C)Cc1cccc(F)c1)[C@H](C)CN([C@@H](C)CO)S2(=O)=O	Pf Dd2 inh -84
Cc1ccccc1-c1ccc([C@H]2[C@H](CO)N3CCCCN(C(=O)Nc4ccccc4)C[C@@H]23)cc1	none
Cc1ccc(-c2cnc3c(c2)C(=O)N([C@H](C)CO)C[C@@H](C)[C@H](CN(C)CC2CCCCC2)O3)cc1	none
C[C@@H]1CN([C@@H](C)CO)C(=O)c2cccc(NC(=O)CCCCCC(=O)Nc3ccccc3N)c2O[C@@H]1CN(C)C(=O)Nc1cccc2ccccc12	Pf Dd2 inh -88 (no result: T cruzi growth)
C[C@@H]1CCCCO[C@H](CN(C)C(=O)Nc2ccccc2)[C@@H](C)CN([C@@H](C)CO)C(=O)c2cc(NS(=O)(=O)c3ccc(Cl)cc3)ccc2O1	Pf Dd2 inh -89
COc1ccccc1C#Cc1ccc([C@H]2[C@H]3CN(CCC(F)(F)F)CCCCN3[C@H]2CO)cc1	none
CCCC#Cc1ccc([C@H]2[C@@H](CO)N(C(=O)C3CCOCC3)[C@H]2C#N)cc1	none

Screening data: PubChem BioAssay, Broad Institute
